# Source: PubChem BioAssay
# HT1080NT lethal: kills 2HG-producing HT-1080-NT fibrosarcoma cells. HT-1080-NT fibrosarcoma viability, CellTiter-Glo ATP luminescence, 48 h. Potency, µM (top dose mostly 46.1 µM), for inactives: at the top dose activity, negative = less viability, hits mostly cytotoxic. hit rate 1.6% among 360,000;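 further: NT is the 2HG producing partner of a matched IDH1 knockdown line; potency means the concentration at half of the fitted maximal effect; 0% = DMSO-treated cells and -100% = media-only wells without cells; nearly all actives have a fitted effect of over 55% in size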
#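 HT-1080-NT; 750 cells/well; 5% FBS RPMI; 48 h compound, 37 degrees C; CellTiter-Glo luminescence; curve fitting and curve-class assignment.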
# IL-1B inflam inh: inhibitors of inflammasome signaling (IL-1 beta secretion); activity change, % at 57.5 µM; AID 743279; THP-1 LPS/ATP IL-1B secretion, AlphaLISA, 16 h; active compounds read low; hit rate 4.7% among 360,000; in the data active means activity change below about -50%; inconclusive means mostly about -30% to -49%
#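 THP-1 cells pretreated 1 hr with compounds (up to 57.5 uM final), then stimulated with LPS (250 ng/mL final) plus ATP (1.25 mM final); secreted IL-1B measured by AlphaLISA after 16 hr, decreased signal indicating inhibition.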
# 12-LOX inh: blocks human arachidonate 12S-lipoxygenase; purified 12hLO, xylenol orange hydroperoxide absorbance; Potency, µM (highest dose often 108 µM), for inactives: at the top dose activity change, negative = inhibition, actives largely listed as inhibitors; hit rate 1.1% among 580,000; further: potency means the concentration at half of the fitted maximal effect
# Target sequence (P18054 whole entry, looked up): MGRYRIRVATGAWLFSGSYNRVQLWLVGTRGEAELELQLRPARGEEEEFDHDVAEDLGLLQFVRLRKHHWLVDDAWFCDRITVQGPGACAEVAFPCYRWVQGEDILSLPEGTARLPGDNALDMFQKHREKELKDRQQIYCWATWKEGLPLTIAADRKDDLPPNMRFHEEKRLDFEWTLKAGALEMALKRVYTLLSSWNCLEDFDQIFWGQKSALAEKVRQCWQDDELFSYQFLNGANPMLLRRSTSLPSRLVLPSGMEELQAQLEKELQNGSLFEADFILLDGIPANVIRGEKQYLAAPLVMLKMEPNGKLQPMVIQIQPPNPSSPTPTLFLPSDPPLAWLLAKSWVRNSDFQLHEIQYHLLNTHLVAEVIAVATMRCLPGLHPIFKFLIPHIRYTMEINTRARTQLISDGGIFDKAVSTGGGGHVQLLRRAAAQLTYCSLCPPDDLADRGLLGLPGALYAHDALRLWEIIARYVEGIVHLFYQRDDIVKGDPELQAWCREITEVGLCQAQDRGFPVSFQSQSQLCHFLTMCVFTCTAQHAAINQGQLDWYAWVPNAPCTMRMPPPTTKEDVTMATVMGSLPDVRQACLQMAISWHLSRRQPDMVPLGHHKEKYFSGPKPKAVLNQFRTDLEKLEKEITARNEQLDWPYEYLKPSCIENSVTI
#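 Purified human 12hLO (150 nM final) in 25 mM Hepes, 0.01% Triton X-100, pH 7.0 was preincubated 15 min at room temperature with compound. Then 40 uM arachidonic acid was added, 30 min. Hydroperoxide was read by Fe-XO absorbance ratio 573/405 nm.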
# TDP1 cell CPT: growth inhibition of DT40 Tdp1-/-;hTDP1 cells with camptothecin (screen for TDP1 inhibitors). AID 686979. Potency, µM (doses to about 46.2 µM), for the others: at the highest dose activity change, negative = growth inhibition, most hits filed as inhibitors. chicken DT40 Tdp1-/-;hTDP1 cells + 20 nM CPT, ATP luminescence, 48 h. hit rate 12% among 420,000; further: potency means the concentration at half of the fitted maximal effect; nearly all actives have a fitted effect of over 55% in size
#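 Cell growth measured by CellTiter-Glo luminescence after a minimum 48 h, 37 C compound exposure with 20 nM CPT in Tdp1-knockout DT40 cells stably expressing hTDP1, seeded 400/well; qHTS titration format.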
# DT40 TDP1 no CPT: qHTS for Inhibitors of human tyrosyl-DNA phosphodiesterase 1 (TDP1): qHTS in cells in absence of CPT; DT40 Tdp1-/- hTDP1 cells, no CPT, ATP luminescence, 48 h; Potency, µM (doses to about 46.2 µM), for inactives: at the top dose activity change, negative = growth inhibition, hits mostly inhibitors; hit rate 15% among 420,000; AID 686978, 2013; further: potency means the concentration at half of the fitted maximal effect; nearly all actives have a fitted effect of over 55% in size
#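 No-CPT arm: Tdp1-/-;hTDP1 DT40 cells (400/well) plus compounds, incubated ≥48 hr at 37 °C. Readout CellTiter-Glo luminescence.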
# HT1080 IDH1KD tx: toxicity to HT-1080 IDH1 knockdown cells (counter line); AID 686971; hit rate 2% among 360,000; Potency, µM (doses to about 46.1 µM), without a hit: at the highest dose activity, negative = toxicity, most hits filed as cytotoxic; HT-1080 IDH1 knockdown viability, ATP luminescence, 48 h;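 further: potency means the concentration at half of the fitted maximal effect; 0% = DMSO wells and -100% = cell-free medium wells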
#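 Luminescent ATP read-out (CellTiter-Glo, 10 min at room temperature) after 48 h compound exposure at 37 °C gave viability of IDH1-knockdown HT-1080 cells. Activity was normalised to DMSO and cell-free wells, then fitted as concentration-response curves.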
# An asterisk follows results filed as active; ? = inconclusive; . = not tested or not shown; [ ] = another dose, or the depositor's remark. Only a selection was taken, and hits are over-represented in it overall. Unless noted, the call rests on the fitted dose curve; in most records, active means well fitted curve in the direction sought with a large enough effect; inconclusive means small, poorly fitted or top-dose-only effect, or another doubt; inactive means no such curve, though single readings can be large; an effect the other way counts as inactive or inconclusive. Unless noted, on the % scale 0 is the no-effect control and ±100 the full control effect.
SMILES,HT1080NT lethal,IL-1B inflam inh,12-LOX inh,TDP1 cell CPT,DT40 TDP1 no CPT,HT1080 IDH1KD tx
Cc1csc(NC(=O)C(C)Sc2nnc(-c3ccco3)n2CC(C)C)n1 (centres undefined),.,.,19%,.,.,.
Cc1cccc(CN2C(=O)N(c3ccc(C(C)C)cc3)S(=O)(=O)c3ccccc32)c1,.,.,-21%,?,23µM*,.
Cc1ccc(NC(=O)c2ccc(Cl)cc2Cl)nc1,.,.,1%,.,.,.
COCCCNc1nc2cc(OC)c(OC)cc2c2nc(-c3ccccc3)nn12,3%,-4,7%,15µM*,7.3µM*,8%
Cc1cc(S(=O)(=O)N2CCOCC2)ccc1F,11%,10,0%,-12%,-7%,13%
CC1=C(C(=O)N2CCCCCC2)CC(CC(=O)NCC2CCCCC2)C(=O)N1Cc1ccc(F)cc1 (centres undefined),-19%,-25,-49%,23µM*,?,-1%
Fc1cccc(Cc2c(-c3ccccc3)nc3c4ccccc4ccn23)c1,-7%,5,-7%,?,16µM*,-28%
COc1ccc(CNCCC(c2ccc(OC(C)C)cc2)c2ccccc2OC)cc1OC (centres undefined),15µM*,.,-65%,8.2µM*,10µM*,18µM*
Cc1ccc(-c2nc3ccc(Cl)cn3c2Nc2ccc3c(c2)OCCO3)s1,.,.,-16%,18µM*,?,.
Cc1ccc(NS(=O)(=O)c2c(C)nc3sc(C)cn3c2=O)c(Cl)c1,.,.,7%,.,.,.
C(=N\c1nc2ccccc2n1CCN1CCOCC1)/c1cccs1,10%,13,1%,9%,-4%,7%
COC(=O)C1=C(C)N(Cc2ccccc2)C(=O)/C1=C\c1ccco1,-3%,2,-20%,?,18µM*,-8%
COc1ccc(S(=O)(=O)N2CCc3ccccc32)cc1C(=O)N1CCN(c2ncccn2)CC1,.,.,40µM*,.,.,.
Cc1cc2nc3n(c(=O)c2n1CC(=O)NCCCc1ccccc1)CCCC3,.,.,37%,.,.,.
CNC(=O)/C=C/c1ccc([N+](=O)[O-])cc1,.,.,4%,.,.,.
O=C(NCc1cccs1)C1=NO[C@@H]2CN(c3cccnc3)C[C@H]12,.,.,-2%[176 µM],.,.,.
O=C(NCc1ccccc1F)c1cccc(NC(=O)N2CCSc3ncccc32)c1,.,.,?,23µM*,?,.
COc1cc(CCC(=O)N(CC#N)C2CC2)cc(OC)c1,.,.,-6%,.,.,.
C=C1C(=O)c2sccc2C(c2ccc(OC)c(OC)c2)C1COC(C)=O (centres undefined),2.6µM*,-101*,-17%,0.52µM*,0.23µM*,2.3µM*
CCOC(=O)c1c(C)oc2nc(C)nc(NCCc3ccc(S(N)(=O)=O)cc3)c12,.,.,-16%,23µM*,15µM*,.
COc1cc(/C=C(\C#N)C(=O)Nc2ccc(OC(F)(F)F)cc2)cc(OC)c1OC,.,.,-2%,.,.,.
O=C(C1CCCCC1)N1C[C@H](O)[C@@H](n2cc(-c3ccc(F)cc3)nn2)C[C@@H]1c1ccccc1,15%,-24,7%,?,?,13%
Cc1ccc(CS(=O)Cc2ccc(C(=O)NC3CCC(C)CC3)o2)cc1 (centres undefined),-9%,-27,-23%,-30%,-17%,-8%
CN(C)S(=O)(=O)c1ccc(NC(=O)CSc2ncnc3ccccc23)cc1,-12%,-102*,-13%,-27%,?,-26%
CC(=O)N1CCN(c2ccnc3cc(Cl)ccc23)CC1,6%,-19,4%,-13%,-28%,-5%
CN(C)S(=O)(=O)c1ccc(Cl)c(NC(=O)CN2CCN(Cc3ccc4c(c3)OCO4)CC2)c1,0%,15,3%,?,21µM*,-3%
Cc1cc(C)n(CC(O)COc2ccc(Cl)cc2Cl)n1 (centres undefined),11%,-52*,4%,?,21µM*,13%
